Measured values published in PubChem BioAssay (NCI).
The panel holds about 79,000 compounds, 15% with a hit somewhere; the sample as a whole holds those more often. The source made the active and inactive calls. Rule as the data show it: active = growth inhibition above about 70%; inactive = the rest.

Columns and labels:
[1] = NCI Yeast Anticancer Drug Screen. Data for the rad52 strain (AID 147);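 also: 0% = growth of vehicle-treated control cultures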; conditions: S. cerevisiae rad52 mutant growth inhibition, active compounds read high
In short: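 The repair-mutant yeast strain was incubated with compounds, then growth was read and inhibition derived relative to vehicle.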

[2] = NCI Yeast Anticancer Drug Screen. Data for the wt1 strain (AID 149);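 also: 0% = growth of vehicle-treated wt1 cultures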; conditions: S. cerevisiae wt1 strain (SPY 50644) growth inhibition, active compounds read high
In short: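 Readout: yeast growth inhibition, normalised to vehicle controls, in the wt1 strain exposed to test compounds.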

[3] = NCI Yeast Anticancer Drug Screen. Data for the rad50EPP+ strain (AID 151);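 also: 0% = growth of vehicle-treated control cultures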; conditions: S. cerevisiae rad50 mutant strain, active compounds read high
In short: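 Vehicle-normalised growth inhibition; rad50EPP+ yeast strain, altered in DNA damage repair, compound-treated.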

[4] = NCI Yeast Anticancer Drug Screen. Data for the mgt1 strain (AID 153); conditions: S. cerevisiae mgt1 mutant growth inhibition, active compounds read high
In short: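 Vehicle-normalized growth inhibition is determined in mgt1 yeast, a strain selected for a defined alteration in DNA repair or cell cycle control.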

[5] = NCI Yeast Anticancer Drug Screen. Data for the rad50 strain (AID 155);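 also: 0% = growth of vehicle-only cultures of the same strain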; conditions: S. cerevisiae rad50 strain growth inhibition, active compounds read high
In short: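 Compounds were tested on a yeast strain with an engineered DNA damage repair alteration; the reported value is growth inhibition normalised to vehicle treatment.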

[6] = NCI Yeast Anticancer Drug Screen. Data for the mec2-1 strain (AID 157); conditions: S. cerevisiae mec2-1 strain, active compounds read high
In short: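 Mutant yeast (mec2-1) grown with compound; growth inhibition relative to vehicle control reported.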

[7] = NCI Yeast Anticancer Drug Screen. Data for the rad14 strain (AID 159);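 also: 0% = growth of vehicle-treated control cultures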; conditions: S. cerevisiae rad14 strain growth inhibition, active compounds read high
In short: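 Compound-treated yeast with a defined DNA-repair lesion; growth inhibition normalised to vehicle-treated cultures.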

[8] = NCI Yeast Anticancer Drug Screen. Data for the sgs1 mgt1 strain (AID 161);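 also: 0% = growth of cultures given vehicle only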; conditions: S. cerevisiae sgs1 mgt1 strain, active compounds read high
In short: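 Compounds are added to genetically altered yeast, and growth is compared with cultures given vehicle alone to give percent inhibition.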

[9] = NCI Yeast Anticancer Drug Screen. Data for the CLN2oe strain (AID 163);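 also: 0% = growth of vehicle-only control cultures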; conditions: S. cerevisiae CLN2oe strain, active compounds read high
In short: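 Compounds are applied to yeast harbouring a defined cell-cycle control change; reduced growth compared with vehicle-treated controls gives the value.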

[10] = NCI Yeast Anticancer Drug Screen. Data for the cln2 rad14 strain (AID 165);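 also: 0% = growth equal to vehicle treated cultures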; conditions: S. cerevisiae cln2 rad14 strain, active compounds read high
In short: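 Readout is yeast growth inhibition versus vehicle-treated controls, using a strain with cln2 and rad14 alterations exposed to compound.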

[11] = NCI Yeast Anticancer Drug Screen. Data for the bub3 strain (AID 167); conditions: S. cerevisiae bub3 mutant strain, active compounds read high
In short: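 Growth of a checkpoint-deficient yeast mutant is measured after compound exposure. Values represent inhibition relative to vehicle.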

[12] = NCI Yeast Anticancer Drug Screen. Data for the wt2 strain (AID 169);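 also: 0% = growth of vehicle-treated yeast cultures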; conditions: S. cerevisiae wt2 strain growth inhibition, active compounds read high
In short: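 Against vehicle-treated controls, the growth of yeast exposed to each compound was compared, and the inhibition was recorded.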

[13] = NCI Yeast Anticancer Drug Screen. Data for the mlh1 strain (AID 171);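 also: 0% = growth of vehicle-treated control cultures of the same strain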; conditions: S. cerevisiae mlh1 strain growth inhibition, active compounds read high
In short: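 Measured: yeast growth. Reference: vehicle-treated controls. Organism: strain with a defined alteration affecting DNA damage repair or cell cycle control, treated with compound.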

[14] = NCI Yeast Anticancer Drug Screen. Data for the sgs1 strain (AID 173);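 also: 0% = growth of vehicle-only control cultures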; conditions: S. cerevisiae sgs1 mutant, active compounds read high
In short: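 Each compound was added to cultures of the altered yeast strain. Growth was recorded, and inhibition was derived by comparison with vehicle controls.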

[15] = NCI Yeast Anticancer Drug Screen. Data for the mlh1 rad18 strain (AID 175); conditions: S. cerevisiae mlh1 rad18 strain growth inhibition, active compounds read high
In short: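 Genetically defined yeast (DNA repair-deficient) exposed to compounds; growth inhibition determined relative to vehicle.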

[16] = NCI Yeast Anticancer Drug Screen. Data for the rad18 strain (AID 177); conditions: S. cerevisiae rad18 mutant growth inhibition, active compounds read high
In short: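 Vehicle-treated cultures served as the baseline for scoring compound-induced growth inhibition in DNA-repair-mutant yeast.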

[17] = at 5.0 µM (retest, dose inferred, filed as 0.5)
[18] = at 50.0 µM (retest, dose inferred, filed as 5.0)

Measured: growth inhibition

NC(N)=NS(=O)(=O)c1ccc(Nc2c3ccccc3nc3c(C(=O)NCCO)cccc23)cc1
active: [1]; at 100.0 µM 82% | [5]; [18] 73% | [5]; at 100.0 µM 73% | [16]; at 100.0 µM 77%
inactive: [1]; at 1.2 µM 1% | [1]; at 3.7 µM 3% | [1]; at 11.0 µM 4% | [1]; at 33.0 µM 17% | [2]; at 1.2 µM 1% | [2]; at 3.7 µM 1% | [2]; at 11.0 µM 2% | [2]; at 33.0 µM -1% | [2]; at 100.0 µM 5% | [3]; at 1.2 µM -1% | [3]; at 3.7 µM -5% | [3]; at 11.0 µM -5% | [3]; at 33.0 µM 5% | [3]; at 100.0 µM 37% | [4]; at 1.2 µM -1% | [4]; at 3.7 µM -4% | [4]; at 11.0 µM -3% | [4]; at 33.0 µM 12% | [4]; at 100.0 µM 38% | [5]; at 1.2 µM 0% | [5]; at 3.7 µM 0% | [5]; [17] -11% | [5]; at 11.0 µM 3% | [5]; at 33.0 µM 16% | [5]; at 50.0 µM 69.4% | [6]; at 1.2 µM -3% | [6]; at 3.7 µM 0% | [6]; [17] -4% | [6]; at 11.0 µM -2% | [6]; at 33.0 µM 1% | [6]; [18] -2% | [6]; at 50.0 µM -21.9% | [6]; at 100.0 µM 33% | [7]; at 1.2 µM 0% | [7]; at 3.7 µM -1% | [7]; at 11.0 µM -2% | [7]; at 33.0 µM 2% | [7]; at 100.0 µM 17% | [8]; [17] 2% | [8]; [18] 20% | [8]; at 50.0 µM 20.4% | [9]; at 1.2 µM 2% | [9]; at 3.7 µM 0% | [9]; at 11.0 µM 4% | [9]; at 33.0 µM -6% | [9]; at 100.0 µM 11% | [10]; [17] 16% | [10]; [18] 17% | [10]; at 50.0 µM -5.1% | [11]; at 1.2 µM -4% | [11]; at 3.7 µM -1% | [11]; [17] -12% | [11]; at 11.0 µM -4% | [11]; at 33.0 µM -4% | [11]; [18] 33% | [11]; at 50.0 µM -1.35% | [11]; at 100.0 µM 7% | [12]; at 1.2 µM 0% | [12]; at 3.7 µM 0% | [12]; at 11.0 µM 1% | [12]; at 33.0 µM 0% | [12]; at 100.0 µM 20% | [13]; at 1.2 µM -2% | [13]; at 3.7 µM 0% | [13]; at 11.0 µM 1% | [13]; at 33.0 µM 1% | [13]; at 100.0 µM 48% | [14]; at 1.2 µM -1% | [14]; at 3.7 µM 0% | [14]; at 11.0 µM 0% | [14]; at 33.0 µM 5% | [14]; at 100.0 µM 43% | [15]; [17] -1% | [15]; [18] 40% | [15]; at 50.0 µM 46% | [16]; at 1.2 µM -1% | [16]; at 3.7 µM 0% | [16]; at 11.0 µM 9% | [16]; at 33.0 µM 7%

CC1SC2(C(=O)Nc3ccc(Cl)cc32)N(c2ccc(Cl)cc2)C1=O (stereo unspecified)
inactive: [1]; at 1.2 µM -2% | [1]; at 3.7 µM 0% | [1]; at 11.0 µM 17% | [2]; at 1.2 µM -3% | [2]; at 3.7 µM -4% | [2]; at 11.0 µM -3% | [2]; at 33.0 µM 68% | [2]; at 100.0 µM 61% | [3]; at 1.2 µM -2% | [3]; at 3.7 µM -3% | [3]; at 11.0 µM -1% | [3]; at 33.0 µM -2% | [3]; at 100.0 µM 1% | [4]; at 1.2 µM -5% | [4]; at 3.7 µM -4% | [4]; at 11.0 µM 3% | [5]; at 1.2 µM -14% | [5]; at 3.7 µM 0% | [5]; [17] 20% | [5]; at 11.0 µM 10% | [5]; [18] -1% | [6]; at 1.2 µM -3% | [6]; at 3.7 µM 3% | [6]; [17] 11% | [6]; at 11.0 µM 18% | [6]; [18] 5% | [7]; at 1.2 µM -3% | [7]; at 3.7 µM -2% | [7]; at 11.0 µM 10% | [8]; [17] 15% | [8]; [18] 4% | [9]; at 1.2 µM -7% | [9]; at 3.7 µM -7% | [9]; at 11.0 µM 12% | [10]; [17] -1% | [10]; [18] -11% | [11]; at 1.2 µM 3% | [11]; at 3.7 µM 12% | [11]; [17] 28% | [11]; at 11.0 µM 31% | [11]; [18] 9% | [12]; at 1.2 µM -4% | [12]; at 3.7 µM -5% | [12]; at 11.0 µM -3% | [13]; at 1.2 µM -1% | [13]; at 3.7 µM -1% | [13]; at 11.0 µM 12% | [14]; at 1.2 µM -2% | [14]; at 3.7 µM 0% | [14]; at 11.0 µM 12% | [15]; [17] 8% | [15]; [18] -4% | [16]; at 1.2 µM -41% | [16]; at 3.7 µM 11% | [16]; at 11.0 µM 35%
active: [1]; at 33.0 µM 98% | [1]; at 100.0 µM 89% | [4]; at 33.0 µM 98% | [4]; at 100.0 µM 95% | [5]; at 33.0 µM 96% | [5]; at 50.0 µM 99.6% | [5]; at 100.0 µM 96% | [6]; at 33.0 µM 99% | [6]; at 50.0 µM 99.8% | [6]; at 100.0 µM 98% | [7]; at 33.0 µM 99% | [7]; at 100.0 µM 99% | [8]; at 50.0 µM 99.8% | [9]; at 33.0 µM 99% | [9]; at 100.0 µM 81% | [10]; at 50.0 µM 99.5% | [11]; at 33.0 µM 95% | [11]; at 50.0 µM 99.5% | [11]; at 100.0 µM 97% | [12]; at 33.0 µM 98% | [12]; at 100.0 µM 98% | [13]; at 33.0 µM 97% | [13]; at 100.0 µM 93% | [14]; at 33.0 µM 98% | [14]; at 100.0 µM 94% | [15]; at 50.0 µM 99.5% | [16]; at 33.0 µM 97% | [16]; at 100.0 µM 81%
